Test results taken from PubChem BioAssay AID624273 (Broad Institute, 2012).
Screen size: about 1,000 compounds; about 230 (23%) were called active. Another 1% or so got no clear call; they are omitted. No rule for the calls is given here. This is one part of the list. Entries with a potency or affinity are not part of this list.

Biological target: Long-chain-fatty-acid--AMP ligase FadD28 (Mycobacterium tuberculosis (strain ATCC 25618 / H37Rv)) (UniProt P9WQ59)
Experiment: inhibitors of FadD28 bisubstrate probe binding, dose response, biochemical, fluorescence polarization, cherry-pick (AID 624273)
Details: series mostly up to 50 µM; activity change, negative = inhibition: at the top concentration

Sequence of Long-chain-fatty-acid--AMP ligase FadD28 (Mycobacterium tuberculosis (strain ATCC 25618 / H37Rv)) (P9WQ59 whole entry, looked up): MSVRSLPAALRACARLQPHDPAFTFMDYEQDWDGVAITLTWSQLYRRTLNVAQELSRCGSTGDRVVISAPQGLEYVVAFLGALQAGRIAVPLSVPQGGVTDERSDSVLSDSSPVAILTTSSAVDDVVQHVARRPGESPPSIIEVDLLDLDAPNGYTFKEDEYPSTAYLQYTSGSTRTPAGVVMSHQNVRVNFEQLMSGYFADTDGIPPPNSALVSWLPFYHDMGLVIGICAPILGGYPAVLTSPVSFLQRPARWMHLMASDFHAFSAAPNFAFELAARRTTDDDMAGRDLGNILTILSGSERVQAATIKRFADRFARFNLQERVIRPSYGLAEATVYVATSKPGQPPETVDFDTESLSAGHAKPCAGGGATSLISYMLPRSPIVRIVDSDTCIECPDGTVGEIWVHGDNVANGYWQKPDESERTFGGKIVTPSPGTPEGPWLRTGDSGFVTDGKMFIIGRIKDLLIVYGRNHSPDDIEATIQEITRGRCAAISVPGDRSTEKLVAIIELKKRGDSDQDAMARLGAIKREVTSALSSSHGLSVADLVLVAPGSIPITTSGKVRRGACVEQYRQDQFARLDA

| Compound | activity change, negative = inhibition |
| --- | --- |
| NNC(=O)C1CCCn2c1nc1sc3c(c1c2=O)CCCC3 (centres undefined) | -7.35% (inactive) |
| COc1ccc(CNC(=O)c2ccc(Cl)c(S(=O)(=O)N3CCCCCC3)c2)cc1 | -7.77% (inactive) |
| O=C(CSc1ccc(Cl)cc1)N1CCOCC1 | 1.82% (inactive) |
| Cc1ccc(C(=O)NCCSCc2ccc(Cl)cc2Cl)cc1[N+](=O)[O-] | -2.77% (inactive) |
| COc1ccc(C(=O)NCCSCc2ccc(C)cc2)cc1 | -10.5% (inactive) |
| COc1ccc(CCNC(=O)c2ccc(CNS(=O)(=O)c3cccc(Cl)c3)cc2)cc1OC | -1.17% (inactive) |
| Cc1ccc(CSCCNC(=O)c2ccc(NS(C)(=O)=O)cc2)cc1 | -12.2% (inactive) |
| Cc1ccc(CSCCNC(=O)/C=C/c2ccccc2Cl)cc1 | -13.4% (inactive) |
| Brc1ccc(Sc2cnc3ccccc3n2)cc1 | -1% (inactive) |
| C=CCSc1nnc2nc3c(nn12)c1cc(C)ccc1n3CC=C | -36.9% (inactive) |
| COc1ccc(CCNC(=O)c2ccc(CNS(=O)(=O)c3ccc(C(C)(C)C)cc3)cc2)cc1OC | 0.258% (inactive) |
| COc1ccc(C(=O)NCc2ccc(C)cc2)cc1S(=O)(=O)N1CCCc2ccccc21 | -7.77% (inactive) |
| COC(=O)CC1C(=O)NCCN1C(=O)c1ccc(S(=O)(=O)N2CCOCC2)cc1 (centres undefined) | -10.9% (inactive) |
| COc1ccc(C(=O)Nc2ccc(C)cn2)cc1S(=O)(=O)N1CCCc2ccccc21 | -17.2% (inactive) |
| CC1(c2ccc(OC(F)F)cc2)NC(=O)N(CC(=O)NC2CCCC2)C1=O (centres undefined) | -0.482% (inactive) |
| CC(C)CCNc1nc(N2CCCC2)c2c(c1C#N)CCN(C)C2 | -0.029% (inactive) |
| CN(c1ccccc1)S(=O)(=O)c1ccc(NC(=O)CC(=O)c2ccccc2)cc1 | -34.3% (inactive) |
| O=C(CCNC(=O)c1ccc([N+](=O)[O-])cc1)Nc1ccccc1N1CCOCC1 | -4.24% (inactive) |
| Cc1ccc(NC(=O)c2cc([N+](=O)[O-])ccc2N2CCOCC2)cc1C | -2.08% (inactive) |
| CCN(CC)S(=O)(=O)c1cc(NC(=O)c2cc([N+](=O)[O-])ccc2N2CCOCC2)ccc1C | -15.9% (inactive) |
| O=C(NNC(=O)c1ccc(Cl)c([N+](=O)[O-])c1)c1ccncc1 | -10.7% (inactive) |
| O=C1C=C(O)CC(c2ccco2)C1 (centres undefined) | -7.71% (inactive) |
| CC(=O)C1=C(C)NC(SCC(=O)c2ccc(F)cc2)=C(C#N)C1c1ccco1 (centres undefined) | -5.91% (inactive) |
| COc1ccc(NC(=O)Nc2ccc3c(c2)C(=O)N([C@H](C)CO)C[C@H](C)[C@@H](CN(C)S(=O)(=O)c2ccc(OC)cc2)O3)cc1 | -11.8% (inactive) |
| CCN(CC)CCCNC(=O)C1c2ccccc2C(=O)N(C)C1c1ccc(OC)cc1 (centres undefined) | -2.58% (inactive) |
| COc1ccc(/C(N)=N/OC(=O)c2c(-c3ccccc3Cl)noc2C)cc1OC | 3.19% (inactive) |

| Compound | activity change, negative = inhibition |
| --- | --- |
| O=C1/C(=C\c2cc([N+](=O)[O-])ccc2O)SC(=S)N1Cc1ccc(Cl)cc1 | 28.8% (inactive) |
| CCOc1cc(/C=C2\SC(=O)N(CC(=O)Nc3ccccc3F)C2=O)cc([N+](=O)[O-])c1O | -1.31% (inactive) |
| O=C(CNC(=O)c1nc[nH]c1C(=O)NCC(=O)OCc1ccccc1)OCc1ccccc1 | 0.27% (inactive) |
| COc1ccc(OC)c2[nH]c(=O)c(CCNS(=O)(=O)c3ccc(Cl)cc3)cc12 | 5.06% (inactive) |
| Cc1cccc(C(=O)NCC(=O)OCc2nc(N)nc(Nc3ccccc3C)n2)c1 | -1.16% (inactive) |
| O=C(O)CCCc1nc(-c2ccccc2)no1 | -7.19% (inactive) |
| CCOc1cc(/C=C2\N=C(SC)SC2=O)cc([N+](=O)[O-])c1OC(C)=O | -16.8% (inactive) |
| CCC(C)OC(=O)C1=C(C)NC(=O)CC1c1ccccc1OC (centres undefined) | 0.946% (inactive) |
| Cc1ccc(/C=C/C(=O)C2C(=O)c3ccccc3C2=O)cc1 | -16.1% (inactive) |
| Cc1noc(C)c1C(=O)NCc1ccccc1Br | -4.75% (inactive) |
| O=C(NNC1CC(=O)N(c2ccc(Br)cc2)C1=O)c1cccnc1 (centres undefined) | -1.93% (inactive) |
| O=C(O)c1ccc(N=C2SCC(=O)N2Cc2ccccc2)cc1 | 5.24% (inactive) |
| O=C1CC(C(=O)Nc2ccc(Br)cc2)S/C(=N\N=C\c2ccco2)N1 (centres undefined) | -8.99% (inactive) |
| CN(C)S(=O)(=O)c1cc(NC(=O)CSc2ncc(C(F)(F)F)cc2Cl)ccc1Cl | -11% (inactive) |
| COc1cccc(NC(=S)/C(=C(\[O-])c2cc(C)n(-c3ccccc3F)c2C)[n+]2ccc(N(C)C)cc2)c1 | -2.5% (inactive) |
| O=C(c1cc2cc(Cl)ccc2[nH]1)N1CCCCC1 | -3.96% (inactive) |
| C/C(=N\N=C(/N)SC1CC(=O)N(c2ccc(Br)cc2)C1=O)c1cccs1 (centres undefined) | -5.05% (inactive) |
| CCN(CC)c1ccc(/C=N/NC(=O)Cc2cccs2)c(O)c1 | -14.5% (inactive) |
| C[C@H](CO)N1C[C@H](C)[C@H](CN(C)S(=O)(=O)c2cccs2)Oc2ccc(NC(=O)Nc3ccc4c(c3)OCO4)cc2CC1=O | -15.2% (inactive) |
| Cc1ccc(-n2ncc3c(=O)[nH]c(SCC(=O)N4CC(=O)Nc5ccccc54)nc32)cc1 | 5.97% (inactive) |
| O=C(Cc1ccccc1[N+](=O)[O-])OCC(=O)c1c[nH]c2ccccc12 | -2.76% (inactive) |
| COc1ccc(S(=O)(=O)NCC2CCCN(Cc3cn(C)nc3C)C2)cc1 (centres undefined) | -3.69% (inactive) |
| O=C(Cn1cc2c(n1)CCCC2)Nc1cc(-c2cccc(Cl)c2)no1 | 9.38% (inactive) |
| COc1ccc(-c2nc3ccccc3c(=O)n2CCCN2CCOCC2)cc1 | -2.72% (inactive) |
| CCCCOc1[nH]c2nc(-c3ccco3)n(Cc3ccco3)c(=N)c2c1C#N | -9.05% (inactive) |
| COC(=O)c1sc(NC(C)=O)c(C(=O)OC)c1C | -0.91% (inactive) |

| Compound | activity change, negative = inhibition |
| --- | --- |
| O=C1NN(c2ccc(Cl)c(Cl)c2)C(=O)/C1=C/c1ccc(-c2ccccc2C(=O)O)o1 | -16% (inactive) |
| O=[N+]([O-])c1ccc2[nH]c(=S)sc2c1 | -12.6% (inactive) |
| Clc1cccc(/C=N/N2CCN(Cc3ccccc3)CC2)c1 | -9.04% (inactive) |
| O=C(Nc1cnc2sccn2c1=O)c1ccccc1Cl | -0.049% (inactive) |
| CC1=NN(c2ccc([N+](=O)[O-])cc2)C(=O)C1 | -2.29% (inactive) |
| Cc1ccc(-n2nnnc2SCC(=O)Nc2nc(-c3ccc(F)cc3)cs2)cc1C | -3.67% (inactive) |
| COc1ccccc1CO/N=C/NC(=O)c1c(OC)ccnc1Oc1ccc(F)cc1 | -3.92% (inactive) |
| COCCNC(=O)C1CC(=O)N(c2ccc(OC)cc2)C1c1ccc(OC)cc1 (centres undefined) | -2.94% (inactive) |
| CCCOC(=O)c1ccc(NC(=O)c2cc(OC)c(OC)c(OC)c2Br)cc1 | -21.2% (inactive) |
| Cc1cccc(NC(=O)CN2C(=O)N/C(=C/c3ccc(C)s3)C2=O)c1 | -16.4% (inactive) |
| CCOc1cc(C2NC(=O)NC(C)=C2C(=O)OCC2CCCCC2)ccc1O (centres undefined) | -0.672% (inactive) |
| COc1ccc(/C=C2/NC(=O)N(CC(=O)Nc3cccc(C)c3)C2=O)cc1O | -5.24% (inactive) |
| CC(C)NC(=O)N1CCC(n2nccc2NC(=O)CCOc2ccccc2)CC1 | -2.33% (inactive) |
| O=C1NC(=S)S/C1=C\c1cc2ccccc2nc1N1CCCCC1 | -17% (inactive) |
| COc1ccc(/C=C2/C(=O)N(Cc3ccco3)C(=O)N(C(C)C)C2=O)cc1 | -13.7% (inactive) |
| CC1CC(C)CN(CCCNC(=O)Cn2cccc2C(=O)c2ccccc2)C1 (centres undefined) | -8.05% (inactive) |
| CC(=O)c1ccc(C(=O)N2CCCC(Nc3ccccc3)C2)s1 (centres undefined) | -0.111% (inactive) |
| O=C(c1ccc2nc(Cc3cccc(Cl)c3)oc2c1)N1CCC(O)CC1 | -9.52% (inactive) |
| CCOC(=O)Nc1cc(N)ncn1 | -3.17% (inactive) |
| COc1ccc(CCNC(=O)C(=O)NCCCN2CCOCC2)cc1 | -10.2% (inactive) |
| CCN(CC)c1ccc(/C=c2\sc3nnc(-c4ccccc4Cl)n3c2=O)cc1 | -17.7% (inactive) |
| Cc1ccc(S(=O)(=O)N2CCC(NC(=O)c3cccc(F)c3)CC2)cc1 | -2.21% (inactive) |
| CCC1(C)Cc2ccccc2-c2nc(NCCO)[nH]c(=O)c21 (centres undefined) | -2.68% (inactive) |
| COCC(=O)/C=C1\Sc2ccccc2N1C | -3.4% (inactive) |
| O=Cc1ccc(C(=O)OCC(=O)NC(=O)Nc2ccccc2F)cc1 | -11% (inactive) |
| COc1cccc(-c2nc3ccc(C(=O)NC(C)Cc4cccnc4)cc3o2)c1 (centres undefined) | 5.79% (inactive) |

| Compound | activity change, negative = inhibition |
| --- | --- |
| Cc1ccc(OCC(=O)Nc2ccncc2)cc1 | -4.8% (inactive) |
| Cc1ccc2nc(SCC(=O)Nc3ccc(C(N)=O)cc3)[nH]c2c1 | 0.456% (inactive) |
| O=S(=O)(c1ccc(N2CCC(c3ccc(Cl)cc3)=N2)cc1)N(CCO)CCO | -2.48% (inactive) |
| NC(N)=NS(=O)(=O)c1ccc(NC(=S)NC(=O)/C=C/c2ccc(F)cc2)cc1 | -1.73% (inactive) |
| Cc1noc(NS(=O)(=O)c2ccc(NC(=O)/C=C/c3ccc(Br)cc3)cc2)c1C | -3.32% (inactive) |
| CCOc1ccc(N(C(C)C(=O)Nc2cccnc2)S(C)(=O)=O)cc1 (centres undefined) | -21.2% (inactive) |
| COc1ccc(C2=NOC(C)(c3nnc(-c4ccccc4)o3)C2)cc1 (centres undefined) | -2.62% (inactive) |
| O=S(=O)(c1ccc(Nc2ccc(-c3ccc4c(c3)OCCO4)nn2)cc1)N1CCCC1 | -17.2% (inactive) |
| Cc1cc(-c2ccc(C)c(S(=O)(=O)Nc3ccc(S(N)(=O)=O)cc3)c2)on1 | 0.761% (inactive) |
| Cc1ccccc1C(=O)OCCN(C)Cc1ccccc1 | 0.551% (inactive) |
| COC(=O)C1=C(C)N(CCc2c[nH]c3ccccc23)C(=O)C1 | -5.77% (inactive) |
| CC(C)(C)c1ccc(OCCC(=O)Nc2cccc(S(=O)(=O)N3CCCC3)c2)cc1 | -7.77% (inactive) |
| COC(=O)c1cn(NC(=O)c2ccc([N+](=O)[O-])c(C)c2)c(=O)c2ccccc12 | -5.95% (inactive) |
| N#CC(=C=[N-])C1=C(C#N)C(c2ccccc2F)C([n+]2ccccc2)C(O)(C2CC2)N1 (centres undefined) | -12.9% (inactive) |
| COc1ccccc1C/C(N)=N/OC(=O)c1cccs1 | -8.84% (inactive) |
| COc1ccc(OC)c(NC(=O)CN2C(=O)C(C)N(c3ccc(C)cc3)C2=O)c1 (centres undefined) | 0.484% (inactive) |
| Cc1ccc(S(=O)(=O)Nc2cccc3c2O[C@@H](CN(C)C(=O)Nc2ccc4c(c2)OCO4)[C@H](C)CN([C@@H](C)CO)C3=O)cc1 | -2.6% (inactive) |
| CCCc1cc(=O)[nH]c(SCc2ccc(C#N)cc2)n1 | -3.34% (inactive) |
| COc1ccccc1-c1cnc(C(O)c2cc(C)c(OC)c(C)c2)[nH]1 (centres undefined) | -4.76% (inactive) |
| O=C(NNC(=O)C1CC1)Nc1ccc(Cl)cc1 | -0.529% (inactive) |
| O=C(NCCN1CCN(c2ccccc2F)CC1)c1cccn2c(=O)c3ccccc3nc12 | -3.39% (inactive) |
| CCOc1ccc(OCCNC2CCCC2)cc1 | -3.63% (inactive) |
| CC(C)(C)C1CCc2c(sc(NC(=O)C3CCCO3)c2C(N)=O)C1 (centres undefined) | -2.01% (inactive) |
| O=C(O)Cn1c(CCS(=O)(=O)c2ccc(Br)cc2)nc2ccccc21 | -2.94% (inactive) |
| O=C(CSc1ccc(Cl)cc1)NC1=NN(c2ccccc2)C(=O)C1 | -7.19% (inactive) |
| COc1ccc(-c2cc(C(F)(F)F)c3c(=O)n(-c4ccccc4)[nH]c3n2)cc1 | -16.9% (inactive) |
